Four compounds from PubChem BioAssay (EPA / NIEHS) can be followed below.

Molecules are shown by their SMILES. Calls of active or inactive are those of the source. Rule for the calls: active = hit-call score of the fitted dose curve at least 0.9, where 1 is the maximum; inactive = score below 0.9.

A word on the AC50: it is the concentration giving half of the maximal activity seen.

The nature of assay [1]: CEETOX_H295R_ESTRADIOL: CeeTox H295R High-throughput Steroidogenesis Assay for Estradiol (AID 2283440).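 Note: estradiol secreted into medium quantified by LC-MS/MS after dansyl derivatisation.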 The settings on record: actives raise or lower the signal. The method in brief:
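H295R cells pre-stimulated 48 h with 10 uM forskolin, then exposed 48 h to chemical in 0.1% DMSO. Medium estradiol quantified by MTBE extraction, dansyl derivatisation and HPLC-MS/MS; bidirectional fit versus DMSO; MTT viability required >/=70%.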

Assay [2] can be described thus: CEETOX_H295R_ESTRONE: CeeTox H295R High-throughput Steroidogenesis Assay for Estrone (AID 2283441). The settings on record: actives raise or lower the signal. The procedure, abridged:
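Estrone secreted into medium quantified by LC-MS/MS after dansyl chloride derivatization, following 48 h chemical exposure (0.1% DMSO final) of forskolin-prestimulated (10 uM, 48 h) H295R cells; gain or loss fitted against DMSO; MTT viability in same wells.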

The nature of assay [3]: CEETOX_H295R_PROG: CeeTox H295R High-throughput Steroidogenesis Assay for Progesterone (PROG) (AID 2283442).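 For AC50: human H295R adrenal cells primed with 10 µM forskolin before dosing.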 The settings on record: actives raise or lower the signal. The procedure, abridged: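 H295R adrenal cells prestimulated 48 h with 10 uM forskolin, then exposed 48 h to test chemical in 0.1% DMSO. Progesterone in medium quantified by HPLC-MS/MS after MTBE extraction; viability checked by MTT in same wells.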

Read-out in assay [4]: Tumor necrosis factor receptor superfamily member 6 (Homo sapiens) (UniProt P25445)
As to the kind of experiment: LTEA_HepaRG_FAS: Life Technologies and Expression Analysis (LTEA) Assay for Fas cell surface death receptor (FAS) using HepaRG (AID 2283447). The settings on record: mRNA level, 48 h; actives raise or lower the signal. The procedure, abridged:
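FAS transcript level was measured by TaqMan qRT-PCR against three housekeeping genes after 48 h chemical exposure. Cells were HepaRG, 0.5% DMSO vehicle, with a top concentration of 100 uM and half-log dilutions over eight points, in duplicate.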

Read-out in assay [5]: Fatty acid synthase (Homo sapiens) (UniProt P49327)
Nature of the assay: LTEA_HepaRG_FASN: Life Technologies and Expression Analysis (LTEA) Assay for Fatty Acid Synthase (FASN) using HepaRG (AID 2283448). The settings on record: mRNA level, 48 h; actives raise or lower the signal. The procedure, abridged: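 FASN transcript measured by TaqMan qRT-PCR, normalised to three housekeeping genes, after 48 h chemical exposure of HepaRG cells. Eight-point half-log series from 100 uM in 0.5% DMSO, duplicates; gain or loss fitted against vehicle.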

Read-out in assay [6]: Cyclin D2 (CCND2), CCND2 (gene 894)
As to the kind of experiment: LTEA_HepaRG_CCND2: Life Technologies and Expression Analysis (LTEA) Assay for Cyclin D2 (CCND2) using HepaRG (AID 2283449). The settings on record: mRNA level, 48 h; actives raise or lower the signal. The method in brief: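 CCND2 transcript levels, quantified by qRT-PCR and normalised to three housekeeping genes, were fitted bidirectionally against 0.5% DMSO. HepaRG cultures were dosed 48 h in duplicate with an 8-point half-log series up to 100 uM.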

Read-out in assay [7]: Cyclin Dependent Kinase Inhibitor 1A (CDKN1A), CDKN1A (gene 1026)
Nature of the assay: LTEA_HepaRG_CDKN1A: Life Technologies and Expression Analysis (LTEA) Assay for Cyclin Dependent Kinase Inhibitor 1A (CDKN1A) using HepaRG (AID 2283450). The settings on record: mRNA level, 48 h; actives raise or lower the signal. The procedure, abridged:
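Differentiated HepaRG cells in serum-free induction medium, exposed 48 h in duplicate to eight half-log concentrations up to 100 uM in 0.5% DMSO. mRNA measured by TaqMan qRT-PCR, normalized to ACTB, GAPDH, POLR2A; bidirectional fit versus DMSO.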

Read-out in assay [8]: Cyclin D1 (CCND1), CCND1 (gene 595)
Nature of the assay: LTEA_HepaRG_CCND1: Life Technologies and Expression Analysis (LTEA) Assay for Cyclin D1 (CCND1) using HepaRG (AID 2283451).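 For AC50: TaqMan qRT-PCR transcript level normalised to ACTB GAPDH and POLR2A housekeeping genes.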 The settings on record: mRNA level, 48 h; actives raise or lower the signal. The method in brief: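 Differentiated HepaRG cells exposed 48 h in serum-free induction medium to eight half-log concentrations from 100 uM top, 0.5% DMSO, duplicates. CCND1 mRNA measured by Fluidigm TaqMan qRT-PCR, normalised to ACTB, GAPDH, POLR2A; bidirectional fit.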

Read-out in assay [9]: flavin-containing dimethylaniline monooxygenases 3 (FMO3), FMO3 (gene 2328)
As to the kind of experiment: LTEA_HepaRG_FMO3: Life Technologies and Expression Analysis (LTEA) Assay for flavin-containing dimethylaniline monooxygenases 3 (FMO3) using HepaRG (AID 2283453). The settings on record: mRNA level, 48 h; actives raise or lower the signal. The method in brief: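 FMO3 transcript quantified by TaqMan qRT-PCR against three housekeeping genes after 48 h chemical exposure of HepaRG cells. Eight-point half-log series, top 100 uM, 0.5% DMSO vehicle; phenobarbital 1mM induction control; up- or down-regulation fitted.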

Read-out in assay [10]: Cytochrome P450 (CYP1A1), CYP1A1 (gene 1543)
As to the kind of experiment: LTEA_HepaRG_CYP1A1: Life Technologies and Expression Analysis (LTEA) Assay for Cytochrome P450 (CYP1A1) using HepaRG (AID 2283454). The settings on record: mRNA level, 48 h; actives raise or lower the signal. The procedure, abridged:
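Differentiated human HepaRG cells, after 48 h plating, exposed in duplicate for 48 h in serum-free induction medium to 8 half-log concentrations up to 100 uM in 0.5% DMSO. CYP1A1 mRNA by qRT-PCR, normalized to ACTB/GAPDH/POLR2A; bidirectional fit versus DMSO.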

Read-out in assay [11]: CFLAR gene, CFLAR (gene 8837)
As to the kind of experiment: LTEA_HepaRG_CFLAR: Life Technologies and Expression Analysis (LTEA) Assay for CFLAR gene using HepaRG (AID 2283455). The settings on record: mRNA level, 48 h; actives raise or lower the signal. The procedure, abridged: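 Transcript level by qRT-PCR (normalized to ACTB, GAPDH and POLR2A) after 48 h chemical exposure of HepaRG cells, top concentration 100 uM with half-log steps, 0.5% DMSO vehicle, duplicates; fitted bidirectionally against DMSO baseline.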

Read-out in assay [12]: Forkhead box O3 (FOXO3), FOXO3 (gene 2309)
As to the kind of experiment: LTEA_HepaRG_FOXO3: Life Technologies and Expression Analysis (LTEA) Assay for Forkhead box O3 (FOXO3) using HepaRG (AID 2283459). The settings on record: mRNA level, 48 h; actives raise or lower the signal. The procedure, abridged:
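FOXO3 transcript measured by qRT-PCR (normalized to ACTB, GAPDH, POLR2A) after 48 h exposure of HepaRG cells in serum-free induction medium. Duplicates, eight half-log concentrations up to 100 uM, 0.5% DMSO; gain or loss fitted against DMSO.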

Read-out in assay [13]: ABC Transporter (ABCB1), ABCB1 (gene 5243)
As to the kind of experiment: LTEA_HepaRG_ABCB1: Life Technologies and Expression Analysis (LTEA) Assay for ABC Transporter (ABCB1) using HepaRG (AID 2283460). The settings on record: mRNA level, 48 h; actives raise or lower the signal. The procedure, abridged: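 ABCB1 transcript level measured by TaqMan qRT-PCR against three housekeeping genes after 48 h chemical exposure of differentiated HepaRG cells. Top concentration 100 uM, half-log steps, eight points, 0.5% DMSO vehicle; bidirectional fit relative to DMSO.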

Read-out in assay [14]: growth arrest and DNA damage 45 (GADD45B), GADD45B (gene 4616)
As to the kind of experiment: LTEA_HepaRG_GADD45B: Life Technologies and Expression Analysis (LTEA) Assay for growth arrest and DNA damage 45 (GADD45B) using HepaRG (AID 2283461). The settings on record: mRNA level, 48 h; actives raise or lower the signal. The procedure, abridged:
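Differentiated human HepaRG cells in serum-free induction medium exposed 48 h in duplicate to eight concentrations, top 100 uM, half-log steps, 0.5% DMSO. GADD45B mRNA by TaqMan qRT-PCR, normalized to ACTB, GAPDH, POLR2A; bidirectional fit versus DMSO.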

Read-out in assay [15]: ABC Transporter (ABCB11), ABCB11 (gene 8647)
As to the kind of experiment: LTEA_HepaRG_ABCB11: Life Technologies and Expression Analysis (LTEA) Assay for ABC Transporter (ABCB11) using HepaRG (AID 2283463). The settings on record: mRNA level, 48 h; actives raise or lower the signal. The procedure, abridged: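 ABCB11 transcript levels quantified by TaqMan qRT-PCR against three housekeeping genes after 48 h chemical exposure of HepaRG cultures. Concentrations up to 100 uM in half-log steps, 0.5% DMSO vehicle; both induction and suppression scored.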

Read-out in assay [16]: catalase (CAT), CAT (gene 847)
As to the kind of experiment: LTEA_HepaRG_CAT: Life Technologies and Expression Analysis (LTEA) Assay for catalase (CAT) using HepaRG (AID 2283452). The settings on record: mRNA level, 48 h; actives raise or lower the signal. The method in brief:
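Expression of CAT was quantified by TaqMan qRT-PCR with ACTB/GAPDH/POLR2A normalization after 48 h chemical exposure of HepaRG. Eight-point half-log series, top 100 uM, in 0.5% DMSO; gain or loss fitted against vehicle.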

Read-out in assay [17]: ABC Transporter (ABCC3), ABCC3 (gene 8714)
As to the kind of experiment: LTEA_HepaRG_ABCC3: Life Technologies and Expression Analysis (LTEA) Assay for ABC Transporter (ABCC3) using HepaRG (AID 2283462). The settings on record: mRNA level, 48 h; actives raise or lower the signal. The method in brief:
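Differentiated human HepaRG cells exposed 48 h in serum-free induction medium, 0.5% DMSO vehicle, 8-point half-log series to 100 uM in duplicate. ABCC3 mRNA by qRT-PCR, normalised to ACTB, GAPDH, POLR2A; bidirectional fit vs DMSO.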

Sequence of Fatty acid synthase (Homo sapiens) (P49327 whole entry, looked up): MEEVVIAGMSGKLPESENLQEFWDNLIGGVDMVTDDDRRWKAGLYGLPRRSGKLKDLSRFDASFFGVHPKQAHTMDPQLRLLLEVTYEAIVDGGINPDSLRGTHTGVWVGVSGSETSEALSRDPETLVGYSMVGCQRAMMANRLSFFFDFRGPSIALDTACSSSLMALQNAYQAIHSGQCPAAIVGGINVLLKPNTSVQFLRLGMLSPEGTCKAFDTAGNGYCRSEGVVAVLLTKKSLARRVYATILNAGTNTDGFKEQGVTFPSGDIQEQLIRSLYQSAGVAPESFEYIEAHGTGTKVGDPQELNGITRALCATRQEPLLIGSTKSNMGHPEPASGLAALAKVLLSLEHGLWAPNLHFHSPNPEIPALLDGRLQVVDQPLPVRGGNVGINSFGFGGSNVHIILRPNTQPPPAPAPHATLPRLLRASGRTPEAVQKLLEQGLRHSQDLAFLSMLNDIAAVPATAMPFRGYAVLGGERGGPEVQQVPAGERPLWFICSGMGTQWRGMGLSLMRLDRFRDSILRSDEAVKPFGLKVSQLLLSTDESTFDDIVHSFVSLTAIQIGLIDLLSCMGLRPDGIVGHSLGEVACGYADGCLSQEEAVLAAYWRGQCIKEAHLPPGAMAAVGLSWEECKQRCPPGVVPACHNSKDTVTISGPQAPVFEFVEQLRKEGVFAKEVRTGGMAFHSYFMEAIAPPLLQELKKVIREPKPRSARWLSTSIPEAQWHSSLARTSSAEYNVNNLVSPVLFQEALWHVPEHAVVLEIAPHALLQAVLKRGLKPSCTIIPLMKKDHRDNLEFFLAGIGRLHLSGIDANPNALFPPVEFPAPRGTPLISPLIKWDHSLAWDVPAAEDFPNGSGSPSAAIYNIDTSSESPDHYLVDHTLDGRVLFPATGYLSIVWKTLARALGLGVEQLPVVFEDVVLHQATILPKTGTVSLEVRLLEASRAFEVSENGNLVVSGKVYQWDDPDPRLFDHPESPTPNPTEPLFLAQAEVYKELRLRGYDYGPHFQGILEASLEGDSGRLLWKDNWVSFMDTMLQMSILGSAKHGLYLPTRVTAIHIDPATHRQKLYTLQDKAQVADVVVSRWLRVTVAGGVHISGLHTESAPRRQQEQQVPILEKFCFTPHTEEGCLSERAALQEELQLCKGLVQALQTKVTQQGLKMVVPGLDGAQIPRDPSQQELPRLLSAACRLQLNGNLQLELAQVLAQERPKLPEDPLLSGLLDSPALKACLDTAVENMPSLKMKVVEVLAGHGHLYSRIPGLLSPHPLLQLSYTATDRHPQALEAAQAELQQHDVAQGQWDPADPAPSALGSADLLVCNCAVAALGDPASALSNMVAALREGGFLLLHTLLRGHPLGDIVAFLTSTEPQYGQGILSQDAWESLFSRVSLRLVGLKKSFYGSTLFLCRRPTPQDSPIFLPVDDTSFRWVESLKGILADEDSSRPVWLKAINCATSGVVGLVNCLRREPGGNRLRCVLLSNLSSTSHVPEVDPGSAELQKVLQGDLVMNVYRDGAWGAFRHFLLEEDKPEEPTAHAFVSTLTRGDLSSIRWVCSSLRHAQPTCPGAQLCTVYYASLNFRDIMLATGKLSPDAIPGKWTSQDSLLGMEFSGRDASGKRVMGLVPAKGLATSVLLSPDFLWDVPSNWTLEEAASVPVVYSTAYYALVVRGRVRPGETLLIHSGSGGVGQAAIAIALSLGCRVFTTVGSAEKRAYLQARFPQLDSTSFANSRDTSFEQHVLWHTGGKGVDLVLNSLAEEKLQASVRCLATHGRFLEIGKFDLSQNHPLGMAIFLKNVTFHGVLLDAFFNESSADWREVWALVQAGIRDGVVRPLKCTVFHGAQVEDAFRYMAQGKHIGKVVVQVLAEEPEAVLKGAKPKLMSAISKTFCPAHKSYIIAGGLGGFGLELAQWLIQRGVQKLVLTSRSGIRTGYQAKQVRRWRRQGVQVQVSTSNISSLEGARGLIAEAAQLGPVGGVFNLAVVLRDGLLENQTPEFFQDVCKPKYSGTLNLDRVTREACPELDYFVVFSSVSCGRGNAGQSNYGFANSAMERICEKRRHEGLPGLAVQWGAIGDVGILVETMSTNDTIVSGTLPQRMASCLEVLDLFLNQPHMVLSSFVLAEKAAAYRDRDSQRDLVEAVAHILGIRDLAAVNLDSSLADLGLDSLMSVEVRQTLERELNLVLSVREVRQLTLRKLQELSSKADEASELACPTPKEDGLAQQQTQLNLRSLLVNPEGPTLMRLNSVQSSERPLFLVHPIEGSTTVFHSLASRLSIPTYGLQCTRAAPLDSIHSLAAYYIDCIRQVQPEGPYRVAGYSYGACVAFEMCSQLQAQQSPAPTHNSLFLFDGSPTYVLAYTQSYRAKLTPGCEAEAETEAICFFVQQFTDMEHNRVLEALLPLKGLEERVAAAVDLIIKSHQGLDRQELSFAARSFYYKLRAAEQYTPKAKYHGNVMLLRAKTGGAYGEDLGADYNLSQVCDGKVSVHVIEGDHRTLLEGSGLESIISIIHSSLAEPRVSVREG

With `O=C(Nc1ccc([N+](=O)[O-])cc1Cl)c1cc(Cl)ccc1O`, the call in [1], in assay [2], in assay [3], in assay [6], in [7] and in assay [12] was inactive. The AC50 was 3.08 µM (active) in [4]; 2.94 µM (active) in assay [5]; 3.16 µM (active) in assay [8]; 2.69 µM (active) in [9]; 0.147 µM (active) in assay [10]; 2.33 µM (active) in [11]. In addition, the results for the concentration at half-maximal activity (AC50) in [13], in assay [14] and in assay [15] were 2.25 µM (active), 3.32 µM (active) and 3.37 µM (active), respectively.
As to `c1ccc(Nc2ccccc2)cc1`, the result in assay [3], in assay [4], in [5], in [7], in [8] and in [16] was inactive. Further, the call in assay [9], in assay [11], in assay [12], in [13], in [14] and in assay [15] was inactive.
In the case of `C=CCOC(Cn1ccnc1)c1ccc(Cl)cc1Cl` (configuration not stated), the AC50 was 0.296 µM (active) in [3]; 68.9 µM (active) in [4]; 38.3 µM (active) in assay [5]; 28.6 µM (active) in assay [7]; 90.5 µM (active) in assay [8]; 35.3 µM (active) in assay [9]. For the same compound, the results for the concentration at half-maximal activity (AC50) in assay [11], in assay [14] and in [17] were 79.2 µM (active), 91.3 µM (active) and 35.5 µM (active), respectively. Also, the compound was classed as inactive in assay [6], in [12] and in assay [13].
On to `C[C@]12C[C@H](O)[C@H]3[C@@H](CCC4=CC(=O)CC[C@@]43C)[C@@H]1CC[C@@H]2C(=O)CO`, for which the result in assay [2], in assay [4], in assay [5], in assay [6], in assay [7] and in assay [8] was inactive. In addition, the outcome in [9], in [11], in [12], in assay [14] and in assay [15] was inactive. In addition, the concentration at half-maximal activity (AC50) is 50 µM (active) in [10] and 70 µM (active) in assay [13].
